Screens: PubChem BioAssay, several laboratories
CF NFkB block – blocks PAF-induced NF-kB reporter in cystic fibrosis cells; KKLEB NF-kB-GFP reporter, GFP fluorescence overnight; inhibition, % at 5 µM; 360,000 compounds, 0.86% hits;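 active = at least 50% inhibition at 5 µM, scaled per plate between neutral and stimulator controls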;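 also: PAF is a Pseudomonas aeruginosa culture filtrate used as stimulus; plate controls were PAF-stimulated DMSO wells for no effect and unstimulated DMSO wells for full effect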
MITF TRPM1 inh – MITF TRPM1 promoter inhibition in SK-MEL-5 cells | SK-MEL-5 TRPM1 promoter luciferase, 24 h | inhibition, % at 12.5 µM | 330,000 compounds, 0.83% hits | AID 488899;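 active = mean inhibition across replicates of 60% or more, whatever share of single replicates reaches that level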
Shn3 3UTR inh – Schnurri-3 reporter inhibition in Clone20 osteoblasts. Clone20 osteoblast Shn3 3'UTR firefly luciferase, 24 h. inhibition, % at 12.5 µM. 360,000 compounds, 0.52% hits;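 active = mean inhibition of at least 75% with every replicate also reaching 75%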;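 also: 0% = median of neutral control wells and 100% = pilot-screen positive control compound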
KKLEB tox – CF airway cell cytotoxicity counter-screen; KKLEB CF airway cells viability, ATPlite luminescence, overnight; active compounds read low; cells stimulated with P. aeruginosa culture filtrate; activity change (cytotoxicity), % at 5 µM; 360,000 compounds, 0.36% hits; AID 602141;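 active = corrected activity change at or below -50% at 5 µM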
HIF-2a block – HIF-2a inhibition; 786-0 RCC cells HIF-2a reporter, luciferase luminescence, overnight; inhibition, % at 18.8 µM; 360,000 compounds, 0.72% hits;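 active = inhibition of the luminescence signal of 40% or more relative to plate controls, in a single-dose primary screen at 18.75 µM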
Peg3 prom inh – reduces Peg3 promoter-driven luciferase expression in HeLa; HeLa PEG-Prom luciferase reporter, luminescence, overnight; inhibition, % at 20 µM; 360,000 compounds, 1.7% hits; AID 588405;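 active = inhibition of at least 50% at 20 µM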
Mdm2-MdmX confirm – Mdm2/MdmX (human) interaction inhibition, confirmed; shares compounds with HIF-2a block; inhibition, % at 8 µM; AID 504601; SaOS-2 split-luciferase Mdm2/MdmX complementation, luminescence; 740 compounds, 99% hits;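 active = mean inhibition of the luminescence signal across two replicates at or above 26 percent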
HIF-2a conf – confirmation of HIF-2a inhibitors | 1,800 compounds, 56% hits | AID 651580 | 786-0 RCC cells, HIF-2a luciferase reporter luminescence, overnight | inhibition, % at 18.8 µM | shares compounds with HIF-2a block;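 active = mean inhibition across four replicates of at least 40 percent at the single tested concentration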
HIF-1a counter – HIF-1a inhibition counter-screen for HIF-2a hits; MiaPaCa-2 HIF-1a luciferase reporter, desferoxamine, overnight; shares compounds with HIF-2a block; AID 651589; inhibition, % at 18.8 µM; 1,800 compounds, 72% hits;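 active = mean inhibition of the reporter signal across four replicates at the single tested dose of 50% or more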
Numbers without * were called inactive. Rows were chosen to be rich in hits. Some 2.7% of all compounds tested hit in one or more screens of this group.

What do the screens show for `O=C(/C=C/c1ccc(N2CCCCC2)c([N+](=O)[O-])c1)c1ccc(O)cc1`?
CF NFkB block: 11; MITF TRPM1 inh: -15; Shn3 3UTR inh: 3; KKLEB tox: -13; HIF-2a block: -224; Peg3 prom inh: -107

How did COC(=O)[C@@]12C[C@@H](CC(=O)NCc3ccc(C)o3)C(=O)N(CCc3ccc(OC)c(OC)c3)C1=CCC(C)(C)C2 do in these assays?
HIF-2a block: 6

Results for CC1CCN(S(=O)(=O)c2ccc3c(c2)C(Cl)(Cl)C(=O)N3)CC1 ?
CF NFkB block: 19; Shn3 3UTR inh: -3; KKLEB tox: 1; HIF-2a block: 23; Peg3 prom inh: 19

What do the screens show for `Cc1ccc(C(=O)C2C(=O)C3CCC2C3)cc1` (stereo unspecified)?
CF NFkB block: -22; Shn3 3UTR inh: -14; KKLEB tox: 13; HIF-2a block: 46*; Peg3 prom inh: 38; HIF-2a conf: 2; HIF-1a counter: 10

What do the screens show for `Cc1c(NC(=O)c2ccc3c4c(cccc24)CC3)c(=O)n(-c2ccccc2)n1C`?
CF NFkB block: -5; MITF TRPM1 inh: -4; Shn3 3UTR inh: 12; KKLEB tox: 4; HIF-2a block: -8; Peg3 prom inh: 9

Results for O=C(O)CCSc1nc2ccccc2s1 ?
CF NFkB block: 9; MITF TRPM1 inh: 4; Shn3 3UTR inh: 43; KKLEB tox: -2; HIF-2a block: 89*; Peg3 prom inh: 47; HIF-2a conf: 97*; HIF-1a counter: 92*

What do the screens show for `COc1ccc(-c2cc3nc(-c4ccccc4)cc(N4CCCC(O)C4)n3n2)cc1` (stereo unspecified)?
CF NFkB block: -6; MITF TRPM1 inh: -14; Shn3 3UTR inh: 5; KKLEB tox: 3; HIF-2a block: 43*; Peg3 prom inh: 46; HIF-2a conf: -11; HIF-1a counter: 90*

How did NC(Cc1ccccc1)c1csc(NC(=O)c2cccc(OC(F)(F)F)c2)n1 (stereo unspecified) do in these assays?
CF NFkB block: -10; Shn3 3UTR inh: -1; KKLEB tox: -11; HIF-2a block: 65*; Peg3 prom inh: 99*; HIF-2a conf: 6; HIF-1a counter: 106*

What do the screens show for `CCOC(=O)CCS(=O)(=O)c1nc(-c2ccccc2)cc(C(F)(F)F)n1`?
CF NFkB block: 86*; MITF TRPM1 inh: 85*; Shn3 3UTR inh: 98*; KKLEB tox: -77*; HIF-2a block: 94*; Peg3 prom inh: 114*; Mdm2-MdmX confirm: 103*

Results for COC(=O)C(=Cc1ccncc1)c1cccc2ccccc12 ?
CF NFkB block: 19; Shn3 3UTR inh: -2; KKLEB tox: 0; HIF-2a block: -18; Peg3 prom inh: 12

How did Cn1cc([C@]2(O)C(=O)Nc3ccc(Br)cc32)c2ccccc21 do in these assays?
HIF-2a block: 19

Results for Cc1scc(C(=O)N/N=C/c2ccc([N+](=O)[O-])o2)c1C ?
CF NFkB block: -12; MITF TRPM1 inh: 100*; Shn3 3UTR inh: 38; KKLEB tox: 6; HIF-2a block: 61*; Peg3 prom inh: 9; HIF-2a conf: 62*; HIF-1a counter: 84*

How did CC1(C(=O)NS(=O)(=O)c2ccc(C#N)cc2)CCN1C(=O)Cc1ccc(-c2ccccc2)cc1 (stereo unspecified) do in these assays?
CF NFkB block: 8; Shn3 3UTR inh: 1; KKLEB tox: 11; HIF-2a block: 11; Peg3 prom inh: -3

Results for COc1ccc(/C=C/C(=O)c2ccc([N+](=O)[O-])o2)cc1OC ?
Mdm2-MdmX confirm: 99*

How did Cc1noc(/C=C/c2ccccn2)c1[N+](=O)[O-] do in these assays?
CF NFkB block: 5; MITF TRPM1 inh: 54; Shn3 3UTR inh: -54; KKLEB tox: -11; HIF-2a block: 73*; Peg3 prom inh: 26; HIF-2a conf: 86*; HIF-1a counter: 106*
